Screens: PubChem BioAssay, several laboratories
Shown are actives, neighbours in structure and some others; about 0.69% of the full set was active somewhere.
PfHsp90 set2 = inhibits growth of yeast expressing Plasmodium falciparum Hsp90 | S. cerevisiae expressing PfHsp90, BacTiter-Glo ATP, 48 h; yeast lacking PDR1 and PDR3 efflux regulators | inhibition, % at 9.4 µM | 310,000 tested, 0.32% active;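 active = every replicate shows inhibition above about 80%, whatever the replicate mean, limit read from the data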;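 note: 0% = DMSO neutral controls and 100% = 20 µM radicicol positive controls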
E coli growth-1 = E. coli growth inhibition. OD600 absorbance (concentration not given with the values). 330,000 tested, 0.21% active. Escherichia coli growth, OD600, 23 h; hits give low values;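 active = OD600 absorbance below the run mean of sample wells minus 3.6 SD, in any replicate, cut at about 0.56 in these data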
Tat transport = inhibitors of E. coli Tat protein transport; E. coli MC4100 TorA-mCherry Tat export, fluorescence; inhibition, % at 10 µM; 340,000 tested, 0.036% active; AID 488895;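 active = mean replicate inhibition at least 50% and at least half of replicates individually reaching 50%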;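 note: exported cargo escapes ClpAP degradation while cytoplasmic cargo is degraded and loses fluorescence; 0% = median of neutral control wells and 100% = median of NaSCN control wells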
E coli growth-2 = bacterial growth inhibition, counter-screen for AddAB inhibitors; E. coli V3065 growth, OD600 absorbance, 18 h; inhibition, % at 11.9 µM; AID 449728; 330,000 tested, 0.27% active;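 active = inhibition above the campaign's mean inhibition across all tested compounds plus 3 SD, cut at about 9.9% in these data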;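 note: uninfected addAB+ strain grown without phage in ampicillin broth; 0% = DMSO wells and 100% = ciprofloxacin 0.95 µg/ml wells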
phage Ecoli inh = E. coli growth loss with phage present | growth absorbance | inhibition, % at 11.9 µM | 360,000 tested, 0.26% active; in the data active = inhibition above about 11%
AddAB inh = less growth of phage-infected E. coli with AddAB. E. coli expressing H. pylori AddAB, absorbance growth. inhibition, % at 11.9 µM. 330,000 tested, 0.29% active; in the data active = inhibition above about 12%;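 note: 0% = vehicle wells of infected cells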
AddAB conf = growth loss of T4-infected E. coli expressing H. pylori AddAB, confirmed; shares compounds with AddAB inh; E. coli V3065 expressing H. pylori AddAB, T4 phage, OD; T4 phage with gene 2 nonsense mutations; inhibition, % at 11.9 µM; 880 tested, 64% active; AID 488942;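 active = mean inhibition above a set limit taken from the earlier primary screen, cut at about 13% in these data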;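 note: higher means less bacterial growth since AddAB block lets phage replicate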
RecBCD counter = counter-screen: growth loss of RecBCD+ E. coli with mutant T4 phage. shares compounds with AddAB inh. E. coli V66 + mutant T4 phage, OD growth. inhibition, % at 11.9 µM. 880 tested, 73% active. AID 488955;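 active = mean inhibition above the mean of solvent-only control wells plus 3 SD, cut at about 4% in these data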;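 note: optical density read after an 18 h incubation at 37 °C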
bact viab count = counter-screen for AddAB inhibitors: inhibitors of bacterial viability; shares compounds with AddAB inh; absorbance (AddAB counterscreen); inhibition, % at 11.9 µM; 880 tested, 35% active; AID 488956; in the data active = inhibition above about 25%
Numbers without * were called inactive; nt = not tested or not shown.

SMILES	PfHsp90 set2	E coli growth-1	Tat transport	E coli growth-2	phage Ecoli inh	AddAB inh	AddAB conf	RecBCD counter	bact viab count
Cc1cc(C)n2nc(C(=O)NN=Cc3c4ccccc4cc4ccccc34)nc2n1	nt	0.74	nt	nt	nt	nt	nt	nt	nt
Cc1cccc(C=NNC(=O)Cn2nnnc2N)n1	nt	0.69	nt	nt	nt	nt	nt	nt	nt
CCOc1c(Cl)cc(C=NO)cc1OC	nt	0.73	nt	nt	nt	nt	nt	nt	nt
CC(C)CN1C(Nc2ccccc2)=NCC1C (configuration not stated)	nt	0.68	nt	nt	nt	nt	nt	nt	nt
O=C(NCc1ccc2c(c1)OCO2)Nc1cccc(Cl)c1	-7	0.68	1	0	2	0	nt	nt	nt
Cc1ccc(/C=C/C(=O)c2ccccc(=O)c2O)cc1C	97*	0.69	5	7	4	13*	6	6.1*	5
COc1ccc(-n2c(C)cc(/C=N/Nc3nnc(C)n3N)c2C)cc1	-4	nt	-17	3	1	14*	6	1	-3
COc1cc(C=NNC(=O)c2cc(C34CC5CC(CC(C5)C3)C4)[nH]n2)ccc1O	nt	0.72	nt	nt	nt	nt	nt	nt	nt
C/C(=N\OCc1nc2ccccc2c(=O)n1/N=C/c1cc([N+](=O)[O-])ccc1O)c1ccccc1	0	nt	-4	9	3	13*	-2	2	0
CC(C)N1C(=O)C2C(c3ccccc3O)NC(C)(C(=O)O)C2C1=O (configuration not stated)	-1	0.74	13	3	1	15*	0	1	-2
O=[N+]([O-])c1cc(C=NNc2nc(-c3ccccc3)cs2)ccc1O	nt	0.69	nt	nt	nt	nt	nt	nt	nt
COc1ccc(N(CC(=O)Nc2cccc(C)c2C)S(=O)(=O)c2c(C)n[nH]c2C)cc1	nt	0.72	3	2	3	5	nt	nt	nt
O=C(COC(=O)c1ccc([N+](=O)[O-])s1)c1ccc[nH]1	-22	nt	-9	9	3	12*	68*	3	10
CN=c1c([N+](=O)[O-])nn(-c2ccc3c(c2)OCCO3)n1O	-12	0.54	1	19*	6	21*	31*	9.9*	31*
CC(=O)Nc1ccc(Nc2cc(C)nc3c(-c4ccccc4)c(C)nn23)cc1	3	0.66	4	-1	0	1	nt	nt	nt
CCCCOc1ccc(Cc2cnc(N)nc2N)cc1	-8	0.34*	-16	12*	10	14*	13*	9.2*	7
Cn1cnc(Sc2ncnc3nc[nH]c23)c1[N+](=O)[O-]	3	nt	6	17*	11	26*	53*	10*	33*
CC(=O)COc1ccc2c(-c3ccccc3)cc(=O)oc2c1C	3	0.61	-6	0	5	4	nt	nt	nt
O=C(c1ccc([N+](=O)[O-])o1)N1CCOCC1	-9	0.54	-13	11*	11	17*	64*	8.5*	16
C/C(=C\C(=O)OCCCCCCCCC(=O)O)C[C@@H]1OC[C@H](C[C@@H]2O[C@H]2[C@@H](C)[C@H](C)O)[C@@H](O)[C@H]1O	-5	nt	128*	6	10	18*	7	18*	2
FC(F)(F)c1cccc(Sc2nc(-c3ccccc3)nnc2C(F)(F)F)c1	4	0.71	0	1	2	4	nt	nt	nt
CN(C)S(=O)(=O)n1cnc(C2C3C(=O)OCC3C[C@]23N=CN(Cc2ccccc2)C3=O)c1 (some centres not stated)	nt	0.69	nt	nt	nt	nt	nt	nt	nt
CC[C@H](C)[C@H](NC(=O)[C@H](Cc1ccc(O)cc1)NC(=O)[C@@H](N)C(C)C)C(=O)N[C@@H](Cc1cnc[nH]1)C(=O)N1CCC[C@H]1C(=O)N[C@@H](Cc1ccccc1)C(=O)O	-21	nt	-3	-1	nt	-3	nt	nt	nt
CC(Sc1ccsc1[N+](=O)[O-])C(=O)NCc1ccco1 (configuration not stated)	-4	0.69	-4	7	6	14*	23*	2	11
CCn1cc(C(=O)O)c(=O)c2cc(F)c(N3CCN(S(=O)(=O)c4ccc5c(c4)OCCO5)CC3)cc21	-14	0.083*	-6	48*	7	94*	101*	13*	99*
SMILES	PfHsp90 set2	E coli growth-1	Tat transport	E coli growth-2	phage Ecoli inh	AddAB inh	AddAB conf	RecBCD counter	bact viab count
CCOC(=O)c1cn(CC)c2cc(N3CCSCC3)c(F)cc2c1=O	-6	0.46*	38	83*	7	75*	97*	1	11
O=Nc1ccc(O)c2ncccc12	7	0.4*	5	12*	2	12*	98*	3	17
CC(NC(=O)CN1CCOCC1)c1ccc(F)cc1 (configuration not stated)	-5	0.65	-5	16*	1	15*	2	0	-2
Cn1c2c(c3ccccc31)CCC2=NO	nt	0.69	nt	nt	nt	nt	nt	nt	nt
CCn1cc(C(=O)O)c(=O)c2cnc(N3CCN(C(=S)Nc4ccc(F)cc4)CC3)nc21	nt	0.6	nt	25*	-3	18*	25*	1	10
N/C(=N/OC(=O)c1ccc(Cl)cc1)c1ncc([N+](=O)[O-])s1	-5	nt	-10	6	6	19*	43*	1	1
Cc1c(-n2c(SCC(=O)NC(C)C(C)C)nc3ccccc3c2=O)c(=O)n(-c2ccccc2)n1C (configuration not stated)	14	0.74	1	-3	5	2	nt	nt	nt
Cc1sc2ncnc(N/N=C/c3ccc(O)cc3)c2c1C	-2	nt	7	1	4	2	nt	nt	nt
Cc1cccc2cc(C#N)c(N3CCC(O)CC3)nc12	-6	0.7	-12	2	3	13*	2	0	-1
C[C@@]12C(=O)N(c3ccc(Cl)cc3)C(=O)N1C1c3ccccc3OCC1C2c1ccccc1 (some centres not stated)	nt	0.69	nt	nt	nt	nt	nt	nt	nt
O=C(NCc1ccccc1Cl)C1CCN(S(=O)(=O)N2CCCCCC2)CC1	4	0.71	2	-1	2	2	nt	nt	nt
C(=Cc1sc(Nc2ccccc2)n[n+]1-c1ccccc1)c1ccccc1	nt	0.62	nt	nt	nt	nt	nt	nt	nt
Cc1cc(N/N=C/c2ccc(O)cc2O)nc(-c2ccccc2O)n1	-63	nt	1	4	nt	14*	17*	7.1*	9
CC(=O)N(C)c1ccc(OCC(O)Cn2c(C)nc3ccccc32)cc1 (configuration not stated)	nt	0.73	-2	-1	2	0	nt	nt	nt
CC(C)C(=O)N1CCN(c2ccc(NC(=O)c3ccc([N+](=O)[O-])o3)cc2)CC1	2	0.69	-2	6	4	13*	29*	3	8
O=c1c2ccccc2[nH]c2ccccc12	15	0.57	-8	5	9	14*	6	4.8*	3
